Test results: PubChem BioAssay AID504444 (National Center for Advancing Translational Sciences (NCATS), 2011)
Screen size: about 360,000 compounds; about 7,500 (2.1%) were called active. Inconclusive results (about 20%) are left out. The call rests on the fitted dose curve; in most records, active means well fitted inhibition curve with a large enough effect; inconclusive means small, poorly fitted or top-dose-only effect, or effect the other way; inactive means flat fitted curve, though single readings scatter. Shown is part of a subset that was picked to be rich in actives.

Experiment: Nrf2 qHTS screen for inhibitors; further: nearly all actives have a fitted effect of over 60% in size
Conditions: A549 ARE-Fluc reporter, luciferase luminescence, 18-24 h; series mostly up to 46 µM
Outline: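 Cells were seeded and rested 2 h, then exposed to compounds for 18-24 h. CellTiter-Fluor was read first as a viability measure. BugLite was added 15 min before the final luminescent read of ARE-luciferase activity in A549 cells.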
On the % scale 0 is the no-effect control and ±100 the full control effect; potency means the concentration at half of the fitted maximal effect.

Potency, inactive:
CCN(CC)S(=O)(=O)c1ccc(CNC(=O)CN2C(=O)NC3(CCc4ccccc43)C2=O)cc1 (configuration not stated)
CCCCCc1ccc(-c2cn(Cc3ccc4ccccc4c3)nn2)cc1
Cc1ccc(NC(=O)C(C)Sc2nnc(C3CC3)n2C2CC2)cc1S(=O)(=O)N1CCOCC1 (configuration not stated)
COc1ccc(N=C2C=CC(=O)O2)cc1
CCCn1c(=N)n(CC(O)COc2ccccc2OC)c2ccccc21 (configuration not stated)
COc1cccc(CNC(=O)C2CCC(CNS(=O)(=O)c3cccs3)CC2)c1 (configuration not stated)
O=C(Nc1ccncc1)Nc1ccc(F)cc1
Cc1cc(C)cc(C(=O)NC(CC(N)=O)c2ccc(N3CCC(N4CCCCC4)CC3)c([N+](=O)[O-])c2)c1 (configuration not stated)
COC(=O)c1ccccc1NC(=O)c1cc(-c2ccccc2O)no1
CCOC(=O)C1=C(CN2CCc3ccccc32)NC(=O)NC1c1cccc([N+](=O)[O-])c1 (configuration not stated)
COc1ccc(C(=O)CSc2nnnn2C)c(OC)c1
O=C(Nc1ccc(OC(F)(F)F)cc1)C1CCCN(S(=O)(=O)c2ccc(Br)s2)C1 (configuration not stated)
Cn1c(=O)c2c(-c3ccccc3Br)n(Cc3ccccc3)cc2n(C)c1=O
O=S(=O)(c1ccccc1)N1CCc2ccccc21
O=C(Nc1ccn(CCCNCc2ccc3[nH]ccc3c2)c(=O)n1)OCc1ccccc1
Cc1ccc2nc(-c3ccc(O)cc3)c(Nc3ccc4c(c3)OCO4)n2c1
CC1CCCCN1S(=O)(=O)CCNC(=O)c1ccccc1 (configuration not stated)
COCCN(Cc1ccco1)C(=O)Cn1ncc2c([nH]c3ccccc32)c1=O
Cn1c2ccccc2c(=O)c2c(O)cccc21
Cn1c(=O)c2c(nc(NCCc3ccccc3)n2Cc2ccccc2Br)n(C)c1=O
Cc1ccc(CNC(=O)CSc2c3c(nc4cc(Cl)ccc24)CCCC3)cc1
CCn1c(CN2CCC(C)CC2)nc2cc(NC(=O)c3ccccc3[N+](=O)[O-])ccc21
COc1ccc(NS(=O)(=O)c2cccc(C(=O)NCCc3ccc(S(N)(=O)=O)cc3)c2)cc1
Cc1cccc(N2CCN(C(=O)c3oc(=O)c4ccccc4c3-c3ccccc3)CC2)c1C
Cc1cccc(C)c1NC(=O)COC(=O)c1c(C)nn(-c2ccccc2)c1C
Cc1cccc(-n2c(SCC(N)=O)nc3c(oc4ccccc43)c2=O)c1
c1ccc(Cn2nnc3c(N4CCCCC4)ncnc32)cc1
CC(C)(C)n1nnnc1C(c1ccc(F)cc1)N1CCN(Cc2ccc3c(c2)OCO3)CC1 (configuration not stated)
c1ccc(-c2nc(NCc3ccco3)c3ccccc3n2)cc1
C/C(=N\NC(=O)Cc1ccc(F)cc1)c1ccc(F)cc1
CC(=O)c1ccccc1NC(=O)C1CC(=O)N(c2ccc3c(c2)OCCO3)C1 (configuration not stated)
CCc1ccc(OCCCn2c(CCCNC(=O)C3CCCCC3)nc3ccccc32)cc1
COc1cc(C(=O)NNC(=O)c2ccc(S(=O)(=O)N3CCCCC3)cc2)cc(OC)c1OC
O=C(CN1CCCSc2ccccc21)N1CCN(S(=O)(=O)c2ccccc2)CC1
O=C1CC[C@@H]2CC3(C[C@@H]4CCN1[C@H]24)Nc1cc([N+](=O)[O-])ccc1NC3=NC1CCCCC1 (some centres not stated)
C#CCOc1ccc(C2CC(=O)Nc3c2c(C)nn3-c2nc(C)cc(C)n2)cc1 (configuration not stated)
CCS(=O)(=O)c1ccc2oc(SCC(=O)N3c4ccccc4CC3C)nc2c1 (configuration not stated)
Cn1c(=O)n(C)c2cc(NS(=O)(=O)c3ccc(F)cc3)ccc21
CCCCCCSc1ccc(-c2nc3ccc(Cl)cn3c2NCc2ccccc2)cc1
Cc1onc(-c2ccccc2Cl)c1C(=O)OCC(=O)c1ccccc1
Cc1ccccc1Nc1nn2c(=O)c3ccc(C(=O)NCCc4ccc(Cl)cc4)cc3nc2s1
Cc1cc2c(s1)c1cnn(Cc3cc(F)c(Cl)cc3Cl)c(=O)c1n2C
CCOc1cccc(NC(=O)CSc2ncc(-c3ccc(Cl)cc3)[nH]2)c1
COc1cc(OC)c(NC(=O)Cc2ccc(-n3c(C)nc4cccnc43)cc2)cc1Cl
O=C(Cn1c(-c2cccs2)cc2ccccc21)NCCc1ccc(Cl)cc1
CCOC(=O)c1ccc(NC(=O)c2nc[nH]c2C(=O)NCc2ccccc2)cc1
O=C(N[C@@H]1C/C=C\C[C@@H](CC(=O)N(CCO)Cc2ccccc2)C(=O)N[C@H](Cc2ccccc2)COC1=O)OCC1c2ccccc2-c2ccccc21
CC(C)(C)OC(=O)NCCCCCNC(=O)c1[nH]cnc1C(=O)Nc1nccs1
Cc1cccc(Nc2nc(C)nc(N)c2S(=O)(=O)c2ccccc2)c1
Cc1ccc(N2CC(C(=O)Nc3ccc(S(=O)(=O)N4CCCC4)cc3)CC2=O)cc1C (configuration not stated)
O=C(NCCC1=CCCCC1)c1ccc2c(c1)N(Cc1ccccc1F)C(=O)c1ccccc1S2(=O)=O
Cc1nn(-c2ccccc2)c(C)c1NC(=O)COC(=O)c1cc(Cl)ccc1O
CN(C)C(CNC(=O)c1cc2ccccc2o1)c1ccccc1 (configuration not stated)
CC[C@]12c3[nH]c4cc(CCC(=O)N(C)C)ccc4c3CCN1C(=O)[C@@H](CC(=O)NCC13CC4CC(CC(C4)C1)C3)C[C@@H]2C(=O)N1CCN(C(=O)C2CC2)CC1
COc1ccccc1CNC(=O)c1ccc(-n2c(C)cc3c2CCCC3)cc1
COc1ccc(C(=O)NCCc2ccc(S(N)(=O)=O)cc2)cc1OC
CN1CCN(c2ccc(NC(=O)c3cc(Cl)c4c(c3)OCCO4)cc2)CC1
O=C(N/N=C/c1ccccn1)c1ccc(S(=O)(=O)N2CCCCCC2)cc1
O=C(Nc1cccc(NC(=O)c2ccc(Br)cc2)c1)c1ccccc1
Cc1ccccc1N1CC(C(=O)Nc2ccc(S(=O)(=O)N3CCCC3)cc2)CC1=O (configuration not stated)
Cc1nnc(N2CCC(C(=O)Nc3ccc(F)cc3)CC2)c2nn(-c3ccc(Cl)cc3)c(C)c12
O=C(NCCCO)c1nn(-c2ccc(Cl)cc2)nc1CO
CCOc1ccc(-c2cc3nc(C4CCN(C(=O)OC(C)(C)C)CC4)c(C(=O)Nc4cccc(CC)c4)cn3n2)cc1
CCOC(=O)N1CCN(C(=O)COc2ccc(Cl)cc2C)CC1
CCc1nn(CC(=O)N2CCN(c3cc(C)ccc3C)CC2)c(=O)c2cc3occc3n12
COCCCNC(=O)/C=C/c1ccc(OCc2c(F)cccc2Cl)cc1
Cc1ccc(S(=O)(=O)n2nc(-c3ccc(Cl)cc3)nc2NCc2ccccc2)cc1
COc1ccc(C(=O)NCc2ccc(Cl)cc2)cc1S(=O)(=O)N1CCCC1
COC(=O)C(C)Sc1nc2c(c(=O)n(C)c(=O)n2C)n1Cc1cccc(C)c1 (configuration not stated)
O=C1C=C(c2cccc(Cl)c2O)C[C@@H](c2ccc(F)cc2)C1
COc1cccc2c1cc1c(=O)n(CC(=O)N3CCN(c4ccccc4)CC3)nc(C)n12
COc1cc2nc(NCC(C)c3ccccc3)n3nc(-c4ccccc4)nc3c2cc1OC (configuration not stated)
COCCOC(=O)c1[nH]c2c(c1C)C(=O)CC(c1ccc(OC)cc1)C2 (configuration not stated)
COc1ccc(S(=O)(=O)N(C)C[C@@H]2Oc3ccc(NC(=O)Nc4c(C)noc4C)cc3C(=O)N([C@H](C)CO)C[C@@H]2C)cc1
CCOc1ccc(CNC(=O)CCc2c(C)nn(-c3ccc(N4CCCCC4)nn3)c2C)cc1
CCOC(=O)C1=C(CN2CCCCCC2)NC(=O)NC1c1cccc([N+](=O)[O-])c1 (configuration not stated)
COc1ccc(-c2ccc3c(c2)C2CC3CCN2CCC#N)cc1 (configuration not stated)
Cc1nc(SCC(=O)NC2CCCCC2C)c(C#N)c(C)c1C (configuration not stated)

Potency, active:
Cc1nc2ccccc2c(-c2ccccc2)c1C(=O)c1ccccc1 23.1 µM
CSc1ccc(CN2C(=O)NC3(CCCCCC3)C2=O)cc1 18.4 µM
Cc1ccc(OCCNC(=O)c2cccc(S(=O)(=O)N3CCN(Cc4ccccc4)CC3)c2)cc1 11.6 µM
COc1cccc(Cn2c(SCc3ccc(C(=O)N4CCCCC4)cc3)nc3ccncc32)c1 18.4 µM
COc1ccc(CCNC(=O)c2ccc(CS(=O)(=O)c3ccc(Br)cc3)o2)cc1OC 4.11 µM
CC1CCN(C(=O)c2cc3nc(C4CC4)cc(C(F)(F)F)n3n2)CC1 18.4 µM
Cc1ccc(C)c(S(=O)(=O)N2CCN(c3ncnc4sccc34)CC2)c1 18.4 µM
Cc1ccc2[nH]c(C)c(CCNC(=O)NC3CCCCC3)c2c1 20.6 µM
C=CCn1c(C)cc(C2=NNC(=NCC)SC2)c1C 16.4 µM
COc1ccc(Cl)cc1-n1c(C)cc(C(=O)OCC(=O)N2CC(=O)Nc3ccccc32)c1C 18.4 µM
CCCCNC(=O)CSc1nc2ccc(NC(=O)CSc3nnc(N)s3)cc2s1 16.4 µM
O=C(c1ccc(C(F)(F)F)cc1)N1CCC(c2nc(-c3ccc(S(=O)(=O)N4CCCC4)cc3)no2)CC1 7.31 µM
Cc1ccccc1-c1cc(C(=O)NCc2cccs2)n(CC2CC(c3cccnc3)=NO2)n1 (configuration not stated) 20.6 µM
CC1CCCN(S(=O)(=O)c2ccc(C(=O)Nc3nnc(-c4ccncc4)o3)cc2)C1 (configuration not stated) 8.2 µM
Cc1nn(-c2ccccc2)c(C)c1NC(=O)COc1ccc(Cl)cc1Cl 16.4 µM
CN(C)c1ccc(Nc2c3c4c(cccc4n(C)c2=O)C(=O)c2ccccc2-3)cc1 8.2 µM
O=C(C[C@H]1C[C@H](C(=O)N2CCOCC2)[C@@]2(CCC3CCCC3)c3[nH]c4ccc(Cl)cc4c3CCN2C1=O)NCc1ccco1 20.6 µM
COc1ccc(CSc2nnnn2-c2ccc(O)cc2)cc1F 14.6 µM

Activity change, negative = inhibition, inactive:
Cc1nc2nc(SCC(=O)N(Cc3ccccc3)C(C)C)nn2c(C)c1Cc1ccccc1Cl 8.79% [at 9.27 µM]
